# Source: paper PMC7862700, “An all-to-all approach to the identification of sequence-specific readers for epigenetic DNA modifications on cytosine”
# Experiments:
# Assay in all cases: DAPPL (digital affinity profiling via proximity ligation, sequencing); 10 mM Tris-HCl pH 7.5, 50 mM NaCl, 1 mM DTT, 4% glycerol, room temperature, 30 min; GST-TFs on glutathione beads, 16-mer random dsDNA library, 0.1% formaldehyde crosslink after washing; high values mean tight binding
# [1] = target: T1, FEV (Homo sapiens, UniProt Q99581 1-238); settings: protein: recombinant; tags: N-terminal GST; dsDNA, one strand shown
# T1 sequence: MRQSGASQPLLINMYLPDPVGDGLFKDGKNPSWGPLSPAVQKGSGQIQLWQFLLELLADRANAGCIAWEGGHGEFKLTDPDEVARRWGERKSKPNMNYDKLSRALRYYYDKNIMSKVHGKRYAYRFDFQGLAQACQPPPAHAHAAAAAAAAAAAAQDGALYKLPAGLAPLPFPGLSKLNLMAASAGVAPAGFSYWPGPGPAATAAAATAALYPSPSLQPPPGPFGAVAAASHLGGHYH
# Outline: (§1)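 After expression in yeast as GST fusions, human transcription factors were bound to glutathione beads, DNA-barcoded and mixed with a tag-only sample. The pools were incubated with 200 nmole of a 16-mer random double-stranded DNA library in Tris/NaCl/DTT/glycerol buffer (30 min, room temperature), washed and crosslinked with 0.1% formaldehyde. Proximity ligation with BsaI/T4 ligase ran for 1 h at 37 °C, before PCR amplification and sequencing on an Illumina NextSeq500. Binding signal is a hexamer's read frequency for a factor divided by its frequency for the tag-only sample.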
# [2] = target: ETV5 (Homo sapiens, UniProt P41161 1-510); settings: protein: recombinant; tags: N-terminal GST; dsDNA, one strand shown
# Outline: as §1
# [3] = target: HSF1 (Homo sapiens, UniProt Q00613 1-529); settings: protein: recombinant; tags: N-terminal GST; chain copies: 3; dsDNA, one strand shown
# Outline: as §1
# [4] = target: T2, SPIC (Homo sapiens, UniProt Q8N5J4 1-248); settings: protein: recombinant; tags: N-terminal GST; dsDNA, one strand shown
# T2 sequence: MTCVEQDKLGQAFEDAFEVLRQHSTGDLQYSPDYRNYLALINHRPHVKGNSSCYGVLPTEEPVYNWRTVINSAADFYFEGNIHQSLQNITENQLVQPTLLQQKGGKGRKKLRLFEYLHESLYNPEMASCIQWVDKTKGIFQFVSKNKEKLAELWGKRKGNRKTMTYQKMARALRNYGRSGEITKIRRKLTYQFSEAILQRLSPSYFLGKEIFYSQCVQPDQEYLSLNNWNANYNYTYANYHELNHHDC
# Outline: as §1
# [5] = target: ELF4 (Homo sapiens, UniProt Q99607 1-663); settings: protein: recombinant; tags: N-terminal GST; dsDNA, one strand shown
# Outline: as §1
# [6] = target: T3, ELK4 (Homo sapiens, UniProt P28324-2 1-405); settings: protein: recombinant; tags: N-terminal GST; dsDNA, one strand shown
# T3 sequence: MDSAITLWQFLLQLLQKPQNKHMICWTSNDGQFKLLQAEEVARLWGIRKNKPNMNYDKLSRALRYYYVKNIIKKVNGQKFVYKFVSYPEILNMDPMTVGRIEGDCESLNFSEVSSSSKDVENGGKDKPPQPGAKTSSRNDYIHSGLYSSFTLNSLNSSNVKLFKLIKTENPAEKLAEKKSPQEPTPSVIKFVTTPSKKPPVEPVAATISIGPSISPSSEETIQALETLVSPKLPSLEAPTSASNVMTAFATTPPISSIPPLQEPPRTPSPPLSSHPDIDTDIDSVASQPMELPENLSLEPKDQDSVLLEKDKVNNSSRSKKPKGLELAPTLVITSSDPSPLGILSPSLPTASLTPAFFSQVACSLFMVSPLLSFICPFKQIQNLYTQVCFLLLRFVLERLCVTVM
# Outline: as §1
# [7] = target: T4, ETV2 (Homo sapiens, UniProt O00321 1-342); settings: protein: recombinant; tags: N-terminal GST; dsDNA, one strand shown
# T4 sequence: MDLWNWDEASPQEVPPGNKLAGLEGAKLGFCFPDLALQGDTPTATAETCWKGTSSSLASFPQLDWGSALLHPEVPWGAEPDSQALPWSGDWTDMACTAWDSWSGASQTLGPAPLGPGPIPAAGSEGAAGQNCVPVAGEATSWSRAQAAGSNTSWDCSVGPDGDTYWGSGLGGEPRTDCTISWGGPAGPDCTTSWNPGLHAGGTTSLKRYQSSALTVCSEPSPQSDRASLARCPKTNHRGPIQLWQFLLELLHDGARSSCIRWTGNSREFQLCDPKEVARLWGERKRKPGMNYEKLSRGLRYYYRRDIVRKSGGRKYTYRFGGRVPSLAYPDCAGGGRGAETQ
# Outline: as §1
# [8] = target: T5, ELF3 (Homo sapiens, UniProt P78545 1-371); settings: protein: recombinant; tags: N-terminal GST; dsDNA, one strand shown
# T5 sequence: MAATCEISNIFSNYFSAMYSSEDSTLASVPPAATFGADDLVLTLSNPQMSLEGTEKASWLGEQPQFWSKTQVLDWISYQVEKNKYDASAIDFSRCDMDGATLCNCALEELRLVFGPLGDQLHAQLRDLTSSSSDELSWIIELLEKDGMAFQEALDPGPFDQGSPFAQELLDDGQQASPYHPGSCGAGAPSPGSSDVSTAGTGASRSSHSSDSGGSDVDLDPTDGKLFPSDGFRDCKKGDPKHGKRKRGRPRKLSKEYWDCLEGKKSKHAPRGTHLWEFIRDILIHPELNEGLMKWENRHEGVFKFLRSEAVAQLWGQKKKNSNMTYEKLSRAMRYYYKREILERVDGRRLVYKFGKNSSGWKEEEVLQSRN
# Outline: as §1
# [9] = target: CRX (Homo sapiens, UniProt O43186 1-299); settings: protein: recombinant; tags: N-terminal GST; dsDNA, one strand shown
# Outline: as §1
# [10] = target: ETV1 (Homo sapiens, UniProt P50549 1-477); settings: protein: recombinant; tags: N-terminal GST; dsDNA, one strand shown
# Outline: as §1
# [11] = target: T6, ERF (Homo sapiens, UniProt P50548 1-548); settings: protein: recombinant; tags: N-terminal GST; dsDNA, one strand shown
# T6 sequence: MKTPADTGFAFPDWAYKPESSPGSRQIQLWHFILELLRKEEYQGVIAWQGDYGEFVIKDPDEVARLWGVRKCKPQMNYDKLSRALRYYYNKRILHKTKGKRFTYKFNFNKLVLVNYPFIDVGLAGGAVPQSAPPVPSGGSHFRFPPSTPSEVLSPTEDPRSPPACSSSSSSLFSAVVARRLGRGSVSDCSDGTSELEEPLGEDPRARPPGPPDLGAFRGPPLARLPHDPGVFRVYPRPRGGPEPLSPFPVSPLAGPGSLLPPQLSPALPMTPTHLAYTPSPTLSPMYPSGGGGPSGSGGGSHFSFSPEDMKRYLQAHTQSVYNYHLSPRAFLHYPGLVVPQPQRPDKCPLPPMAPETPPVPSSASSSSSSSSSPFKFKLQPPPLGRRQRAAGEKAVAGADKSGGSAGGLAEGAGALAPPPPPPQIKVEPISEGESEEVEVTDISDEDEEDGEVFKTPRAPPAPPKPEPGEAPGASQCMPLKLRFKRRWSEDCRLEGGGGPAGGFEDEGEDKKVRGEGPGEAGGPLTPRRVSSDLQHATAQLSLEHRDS
# Outline: as §1
# [12] = target: T7, ETV3L (Homo sapiens, UniProt Q6ZN32 1-361); settings: protein: recombinant; tags: N-terminal GST; dsDNA, one strand shown
# T7 sequence: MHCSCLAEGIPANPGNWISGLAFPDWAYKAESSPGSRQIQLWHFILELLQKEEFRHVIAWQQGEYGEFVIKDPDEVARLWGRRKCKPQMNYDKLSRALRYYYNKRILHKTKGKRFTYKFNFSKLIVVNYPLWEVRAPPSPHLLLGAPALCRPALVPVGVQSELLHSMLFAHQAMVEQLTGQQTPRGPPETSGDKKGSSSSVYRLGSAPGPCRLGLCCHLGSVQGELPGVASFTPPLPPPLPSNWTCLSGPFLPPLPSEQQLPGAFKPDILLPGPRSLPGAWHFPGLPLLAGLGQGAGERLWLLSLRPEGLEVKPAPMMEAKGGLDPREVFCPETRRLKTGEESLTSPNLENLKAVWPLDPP
# Outline: as §1
# [13] = target: T8, ETS2 (Homo sapiens, UniProt P15036 1-469); settings: protein: recombinant; tags: N-terminal GST; dsDNA, one strand shown
# T8 sequence: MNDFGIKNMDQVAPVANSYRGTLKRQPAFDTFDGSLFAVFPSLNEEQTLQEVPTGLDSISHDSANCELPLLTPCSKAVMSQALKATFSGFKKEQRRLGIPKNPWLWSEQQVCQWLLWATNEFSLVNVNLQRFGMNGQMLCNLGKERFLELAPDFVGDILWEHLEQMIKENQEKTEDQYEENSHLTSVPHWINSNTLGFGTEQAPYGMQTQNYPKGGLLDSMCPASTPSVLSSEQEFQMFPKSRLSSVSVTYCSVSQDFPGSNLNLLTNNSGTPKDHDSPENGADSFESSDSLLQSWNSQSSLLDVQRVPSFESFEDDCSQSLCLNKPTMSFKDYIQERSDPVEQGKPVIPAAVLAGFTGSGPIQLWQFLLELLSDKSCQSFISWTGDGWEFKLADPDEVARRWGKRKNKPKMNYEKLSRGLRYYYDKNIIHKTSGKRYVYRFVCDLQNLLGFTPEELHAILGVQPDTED
# Outline: as §1
# [14] = target: T9, SPDEF (Homo sapiens, UniProt O95238 1-335); settings: protein: recombinant; tags: N-terminal GST; dsDNA, one strand shown
# T9 sequence: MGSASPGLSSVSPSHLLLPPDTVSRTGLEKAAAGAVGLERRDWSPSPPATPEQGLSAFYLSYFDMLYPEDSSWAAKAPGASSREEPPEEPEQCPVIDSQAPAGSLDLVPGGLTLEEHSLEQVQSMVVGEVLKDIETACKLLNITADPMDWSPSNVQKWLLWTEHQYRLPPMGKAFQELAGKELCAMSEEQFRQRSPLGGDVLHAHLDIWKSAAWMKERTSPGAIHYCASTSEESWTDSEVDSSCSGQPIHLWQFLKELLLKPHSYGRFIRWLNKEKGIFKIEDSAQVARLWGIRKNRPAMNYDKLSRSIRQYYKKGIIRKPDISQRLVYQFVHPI
# Outline: as §1
# [15] = target: T10, ETV7 (Homo sapiens, UniProt Q9Y603 1-341); settings: protein: recombinant; tags: N-terminal GST; dsDNA, one strand shown
# T10 sequence: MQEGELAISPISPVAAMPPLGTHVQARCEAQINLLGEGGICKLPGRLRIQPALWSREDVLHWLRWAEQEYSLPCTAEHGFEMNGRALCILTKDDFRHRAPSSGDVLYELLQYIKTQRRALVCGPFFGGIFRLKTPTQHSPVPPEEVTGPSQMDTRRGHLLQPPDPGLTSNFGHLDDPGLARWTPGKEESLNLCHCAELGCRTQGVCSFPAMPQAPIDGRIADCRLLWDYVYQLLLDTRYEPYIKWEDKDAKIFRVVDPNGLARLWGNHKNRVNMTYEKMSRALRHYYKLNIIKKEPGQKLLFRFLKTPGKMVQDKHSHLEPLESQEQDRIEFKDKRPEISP
# Outline: as §1
# [16] = target: T11, ELF5 (Homo sapiens, UniProt Q9UKW6-2 1-255); settings: protein: recombinant; tags: N-terminal GST; dsDNA, one strand shown
# T11 sequence: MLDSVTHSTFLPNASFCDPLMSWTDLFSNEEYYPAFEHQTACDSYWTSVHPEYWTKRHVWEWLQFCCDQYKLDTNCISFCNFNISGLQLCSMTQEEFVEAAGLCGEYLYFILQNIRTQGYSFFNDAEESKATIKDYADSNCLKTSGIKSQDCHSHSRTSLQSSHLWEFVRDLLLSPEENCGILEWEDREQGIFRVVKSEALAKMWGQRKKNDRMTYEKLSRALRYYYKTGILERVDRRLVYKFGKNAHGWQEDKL
# Outline: as §1
# [17] = target: T12, ETV3 (Homo sapiens, UniProt P41162-2 1-143); settings: protein: recombinant; tags: N-terminal GST; dsDNA, one strand shown
# T12 sequence: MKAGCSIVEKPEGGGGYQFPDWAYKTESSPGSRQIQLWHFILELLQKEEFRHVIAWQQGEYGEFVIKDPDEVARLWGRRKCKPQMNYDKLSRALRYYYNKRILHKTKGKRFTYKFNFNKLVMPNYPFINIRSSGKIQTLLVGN
# Outline: as §1
# [18] = target: ETV6 (Homo sapiens, UniProt P41212 1-452); settings: protein: recombinant; tags: N-terminal GST; dsDNA, one strand shown
# Outline: as §1
# Chain of ELF4 (Q99607 whole entry): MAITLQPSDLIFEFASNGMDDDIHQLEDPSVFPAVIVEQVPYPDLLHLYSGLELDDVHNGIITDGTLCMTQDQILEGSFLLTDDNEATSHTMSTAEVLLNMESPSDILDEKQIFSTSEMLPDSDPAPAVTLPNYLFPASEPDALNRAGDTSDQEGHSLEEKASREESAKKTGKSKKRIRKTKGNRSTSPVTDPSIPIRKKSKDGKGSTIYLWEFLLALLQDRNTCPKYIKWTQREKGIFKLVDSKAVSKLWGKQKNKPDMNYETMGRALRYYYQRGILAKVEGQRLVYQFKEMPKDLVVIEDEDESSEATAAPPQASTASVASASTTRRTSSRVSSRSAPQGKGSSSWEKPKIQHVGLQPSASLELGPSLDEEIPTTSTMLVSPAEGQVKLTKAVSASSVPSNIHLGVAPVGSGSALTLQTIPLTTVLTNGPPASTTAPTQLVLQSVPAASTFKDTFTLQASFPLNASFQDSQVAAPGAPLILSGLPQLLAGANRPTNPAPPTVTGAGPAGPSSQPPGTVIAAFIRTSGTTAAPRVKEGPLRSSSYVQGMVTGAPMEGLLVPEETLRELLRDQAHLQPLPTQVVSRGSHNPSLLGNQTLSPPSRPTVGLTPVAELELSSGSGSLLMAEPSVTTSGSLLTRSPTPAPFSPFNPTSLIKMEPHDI
# Chain of ETV1 (P50549 whole entry): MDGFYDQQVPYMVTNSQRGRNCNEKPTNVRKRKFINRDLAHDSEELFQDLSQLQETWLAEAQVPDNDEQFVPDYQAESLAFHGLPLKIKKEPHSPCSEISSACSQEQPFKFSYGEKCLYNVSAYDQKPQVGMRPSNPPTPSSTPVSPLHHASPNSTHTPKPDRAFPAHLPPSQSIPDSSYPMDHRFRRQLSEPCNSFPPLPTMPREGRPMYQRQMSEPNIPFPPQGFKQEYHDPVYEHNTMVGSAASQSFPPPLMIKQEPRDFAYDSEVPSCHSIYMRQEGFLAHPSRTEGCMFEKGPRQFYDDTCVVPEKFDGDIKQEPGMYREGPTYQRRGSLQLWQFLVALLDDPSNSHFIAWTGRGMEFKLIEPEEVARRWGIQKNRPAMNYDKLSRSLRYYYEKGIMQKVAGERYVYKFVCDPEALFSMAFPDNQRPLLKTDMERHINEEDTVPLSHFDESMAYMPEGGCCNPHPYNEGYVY
# Chain of CRX (O43186 whole entry): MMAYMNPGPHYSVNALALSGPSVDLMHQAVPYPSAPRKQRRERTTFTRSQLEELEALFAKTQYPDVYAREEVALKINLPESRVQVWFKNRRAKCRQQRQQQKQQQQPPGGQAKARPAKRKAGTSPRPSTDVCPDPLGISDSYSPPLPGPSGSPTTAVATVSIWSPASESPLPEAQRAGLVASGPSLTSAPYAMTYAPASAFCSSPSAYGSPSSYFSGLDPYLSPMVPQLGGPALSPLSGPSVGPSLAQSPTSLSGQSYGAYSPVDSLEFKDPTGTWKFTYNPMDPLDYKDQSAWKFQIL
# Chain of ETV5 (P41161 whole entry): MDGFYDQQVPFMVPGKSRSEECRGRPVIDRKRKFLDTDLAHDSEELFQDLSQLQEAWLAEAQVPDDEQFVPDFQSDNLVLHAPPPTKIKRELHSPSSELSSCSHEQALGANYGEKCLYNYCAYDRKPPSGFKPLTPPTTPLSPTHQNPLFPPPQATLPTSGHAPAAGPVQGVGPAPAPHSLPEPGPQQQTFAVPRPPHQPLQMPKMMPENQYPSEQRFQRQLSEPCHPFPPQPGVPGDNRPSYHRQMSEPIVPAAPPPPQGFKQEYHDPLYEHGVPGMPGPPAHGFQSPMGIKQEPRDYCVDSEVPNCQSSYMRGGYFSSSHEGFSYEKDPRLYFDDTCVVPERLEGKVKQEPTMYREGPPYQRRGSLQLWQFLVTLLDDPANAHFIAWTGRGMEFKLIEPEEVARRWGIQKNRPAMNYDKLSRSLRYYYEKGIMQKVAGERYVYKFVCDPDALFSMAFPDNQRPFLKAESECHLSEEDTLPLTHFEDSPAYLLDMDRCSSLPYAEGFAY
# Chain of ETV6 (P41212 whole entry): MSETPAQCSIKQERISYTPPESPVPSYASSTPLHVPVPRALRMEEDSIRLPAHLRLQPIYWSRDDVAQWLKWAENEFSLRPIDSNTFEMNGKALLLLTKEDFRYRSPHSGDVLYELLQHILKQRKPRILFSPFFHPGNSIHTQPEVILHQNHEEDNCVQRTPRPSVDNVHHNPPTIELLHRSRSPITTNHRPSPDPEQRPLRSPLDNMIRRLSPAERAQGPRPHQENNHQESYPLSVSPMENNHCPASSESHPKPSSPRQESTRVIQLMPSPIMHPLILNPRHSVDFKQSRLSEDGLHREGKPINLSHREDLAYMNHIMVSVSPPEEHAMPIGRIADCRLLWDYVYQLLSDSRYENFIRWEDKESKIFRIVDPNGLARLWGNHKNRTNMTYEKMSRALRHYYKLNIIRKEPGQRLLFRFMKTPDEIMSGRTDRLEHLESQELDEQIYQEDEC
# Chain of HSF1 (Q00613 whole entry): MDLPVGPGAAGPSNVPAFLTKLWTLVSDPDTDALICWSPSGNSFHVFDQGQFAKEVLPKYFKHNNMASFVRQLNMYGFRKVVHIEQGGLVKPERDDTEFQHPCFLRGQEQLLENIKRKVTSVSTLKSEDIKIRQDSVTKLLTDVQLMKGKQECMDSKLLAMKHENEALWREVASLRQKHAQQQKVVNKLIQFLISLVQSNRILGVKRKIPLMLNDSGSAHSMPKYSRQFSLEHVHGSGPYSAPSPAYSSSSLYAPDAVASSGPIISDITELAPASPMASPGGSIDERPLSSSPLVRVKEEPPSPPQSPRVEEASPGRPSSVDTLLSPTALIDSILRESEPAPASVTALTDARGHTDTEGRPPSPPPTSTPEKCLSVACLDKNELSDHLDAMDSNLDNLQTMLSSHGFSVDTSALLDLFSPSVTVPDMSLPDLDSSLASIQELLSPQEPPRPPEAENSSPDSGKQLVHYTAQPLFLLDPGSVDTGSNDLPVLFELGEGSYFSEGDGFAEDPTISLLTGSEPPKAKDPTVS
sequence,measurement,setting,value
TTAACA,binding signal,[1],"1.13 fold enrichment (6-mer frequency, TF over GST control)"
same,binding signal,[2],"1.14 fold enrichment (6-mer frequency, TF over GST control)"
same,binding signal,[3],"1.65 fold enrichment (6-mer frequency, TF over GST control)"
same,binding signal,[4],"1.14 fold enrichment (6-mer frequency, TF over GST control)"
same,binding signal,[5],"1.18 fold enrichment (6-mer frequency, TF over GST control)"
same,binding signal,[6],"1.28 fold enrichment (6-mer frequency, TF over GST control)"
same,binding signal,[7],"1.23 fold enrichment (6-mer frequency, TF over GST control)"
same,binding signal,[8],"1.22 fold enrichment (6-mer frequency, TF over GST control)"
same,binding signal,[9],"2.34 fold enrichment (6-mer frequency, TF over GST control)"
same,binding signal,[10],"1.23 fold enrichment (6-mer frequency, TF over GST control)"
same,binding signal,[11],"1.19 fold enrichment (6-mer frequency, TF over GST control)"
same,binding signal,[12],"1.2 fold enrichment (6-mer frequency, TF over GST control)"
same,binding signal,[13],"1.19 fold enrichment (6-mer frequency, TF over GST control)"
same,binding signal,[14],"1.21 fold enrichment (6-mer frequency, TF over GST control)"
same,binding signal,[15],"1.18 fold enrichment (6-mer frequency, TF over GST control)"
same,binding signal,[16],"1.14 fold enrichment (6-mer frequency, TF over GST control)"
same,binding signal,[17],"1.19 fold enrichment (6-mer frequency, TF over GST control)"
same,binding signal,[18],"1.11 fold enrichment (6-mer frequency, TF over GST control)"
